# A selection: hits, their analogues and other compounds. The true share with any hit is near 0.52%.
# Sa helicase inh – S. aureus DNA helicase inhibition; purified S. aureus helicase, fluorescence unwinding assay; inhibition, % (concentration not given with the values); 120,000 compounds, 0.05% hits; in the data active = inhibition above about 25%, passing the limit was not always enough;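 also: 0% = mean of negative control wells and 100% = mean of positive control wells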
# Sa growth 42C – blocks Staphylococcus aureus growth; S. aureus RN4220 growth, OD600, 20 h, 42 °C; stronger effect = lower value; relative growth, % (no concentration beside the values); 170,000 compounds, 0.53% hits; AID 720641;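 active = relative growth at most 50% at the other temperature and 20+ points below 30 °C, or under 10% at both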
# Numbers without * were called inactive; / = no result given; ! = not confirmed by another sample.
SMILES,Sa helicase inh,Sa growth 42C
CC(C)OC(=O)c1cccc(NC(=O)c2ccc(Br)cc2)c1,21,107
CC(=O)NC(C)C(=O)Nc1cccc(C)c1C (centres undefined),-8,100
Cc1nnc(SCc2cc(=O)[nH]c(N3CCN(c4ccccc4)CC3)n2)s1,4,93
CCOC(=O)N1CCc2c(sc(NCc3cccnc3)c2C(=O)Nc2ccc(OC)cc2OC)C1,-14,85
Cc1occc1C(=O)Nc1cc(C(C)(C)C)on1,-1,115
O=c1[nH]c(=S)n(-c2cccc(Cl)c2)c2c1CN(C1CCCC1)CN2,-10,97
Cc1cccc(C)c1NS(C)(=O)=O,2,106
O=C(CN1C(=O)c2ccccc2C1=O)Oc1cccc2cccnc12,15,0.8*
O=C(COc1ccc2c(c1)C(=O)CC1(CCCCC1)O2)NC1CC1,-4,106
O=C(O)c1cn(C2CC2)c2cc(N3CCN(C(=S)S)CC3)c(F)cc2c1=O,14,-0.9*
CC(=O)N1CCN(C(=O)Nc2c[nH]c3ccccc23)CC1,10,6.1*
CCCCNC(=S)Nc1ccc(SC(F)F)cc1,12,0.6*
CCCc1c(C)nc(SCC(C)C)[nH]c1=O,0,128
CCOC(=O)CCn1cc(F)c(=O)[nH]c1=O,8,95
NNc1nnc(-c2ccccc2)c(-c2ccccc2)n1,23,31
O=C1c2ccccc2C(=O)c2sccc21,-18,1.6*
CC1C/C(=N/Nc2nc3ccccc3[nH]2)CC(C)(C)C1 (centres undefined),11,83
CN1/C(=C/C=C(C#N)C#N)C=Cc2ccccc21,-50,76
N=c1c2c(-c3ccccc3)c(-c3ccccc3)n(Cc3ccco3)c2ncn1CCCN1CCOCC1,13,89
c1ccc2c(c1)N1CCN2CC1,-9,94
O=C(Nc1c[nH]c2ccccc12)N1CCCc2ccccc21,11,37
CCC(CC)c1nnc(NC(=O)Cc2csc(C)n2)s1,16,77
CCO/C=C1\C(=O)N(Cc2ccccc2)C(=O)c2ccccc21,18,116
Cc1nc(-c2cccc(NC(=O)/C=C\C(=O)O)c2)cs1,6,/
S=c1nc(-c2cccs2)cn[nH]1,-2,39*
SMILES,Sa helicase inh,Sa growth 42C
CCN(CC)S(=O)(=O)c1ccc(NC(=O)Nc2cn(CC(C)C)c(=O)c3ccccc23)cc1,6,91
COc1cccc(NC(=O)c2cccc3c2OCCCO3)c1,/,60
COCc1nnc(NC(=O)c2ccc(S(=O)(=O)N(C)C3CCCCC3)cc2)o1,-3,8.5*
COC(=O)C(Sc1c[nH]c2ccccc12)(C(F)(F)F)C(F)(F)F,42,0.0*
CCOC(=O)Cc1c[nH]c2ccccc12,4,95
CCOC(=O)N1CCN(CCC(=O)c2ccc(Br)cc2)CC1,7,-1.7*
CCOc1cccc(/C(O)=C2/C(=O)C(=O)N(Cc3ccncc3)C2c2ccccc2)c1 (centres undefined),9,120
COc1ccc(-c2nc3c(=O)n(C)c(=O)nc-3n(C)n2)cc1OC,-1,53
CCCCC1CCC(C2CCC(C(=O)O)CC2)CC1 (centres undefined),9,62
CC(C)N1C(=O)CSC1c1cccs1 (centres undefined),-3,93
O=C(Oc1ccc(Cl)cc1)c1cc(-c2ccc3c(c2)OCCO3)on1,/,97
CCN(C(=O)CSc1nc(C)cc(C)c1C(N)=O)C1CCS(=O)(=O)C1 (centres undefined),6,-1.2*
CC(C)(Oc1ccc(Cl)cc1)C(=O)Nc1nccs1,-9,95
COc1cccc(-c2nnc(NC(=O)c3ccc(S(=O)(=O)N4CCCCC4C)cc3)o2)c1 (centres undefined),4,2.4*
CCCCNc1ccc(C(F)(F)F)cc1N,7,77
CCOc1ccc(NC(=O)C2NC(=O)CC2c2ccccc2)cc1 (centres undefined),10,89
Cc1cc(C)c2oc(-c3cc(NC(=O)CC(C)C)ccc3Cl)nc2c1,10,89
CCC(=O)Nc1ccc(-c2nc3cc(Cl)ccc3o2)cc1,9,98
CCN(CC)S(=O)(=O)c1cc(C(=O)Oc2ccc3c(c2)OCO3)ccc1C,13,44*
Cc1ccc(O)cc1,/,90
COc1ccc(-c2cc(=NC(CC(C)C)C(=O)O)c3cc(C)ccc3o2)cc1 (centres undefined),7,92
Cc1ccc(C)n1-n1cnc2scc(-c3ccc(F)cc3)c2c1=O,7,/
O=C1C=C(Nc2ccccc2)C(=O)c2ccccc21,19,24
CC1=C2C(=NCCN1)C(=O)N(c1ccc(F)cc1)C2c1ccccn1 (centres undefined),-133,97
Cc1cc(F)c(F)cc1C(=O)N1CCN(C)CC1,7,108
SMILES,Sa helicase inh,Sa growth 42C
CC(=O)NC[C@H]1CN(c2ccc(N3CCOCC3)c(F)c2)C(=O)O1,/,-0.8*
Oc1c(C(c2ccncc2)N2CCCC2)ccc2cccnc12 (centres undefined),-2,66
CC1COc2c(N3CCN(C)CC3)c(F)cc3c(=O)c(C(=O)N4CCN(c5ncccn5)CC4)cn1c23 (centres undefined),-7,71
CC(=O)Oc1ccc(C)cc1-n1nc2ccccc2n1,0,46*
CN(C1CCCCC1)S(=O)(=O)c1ccc(C(=O)Nc2nnc(-c3cccnc3)o2)cc1,8,2.3*
CCCN1C(C(=O)c2ccccc2)=C(OC(=O)c2ccc(C)cc2)c2ccccc2S1(=O)=O,/,97
CCC(=O)Nc1nc2c(s1)CSc1ccccc1-2,26,6.6*
CN(c1ccccc1)S(=O)(=O)c1ccc(NC(=O)c2nc(S(C)(=O)=O)ncc2Cl)cc1,/,-1.2*
Cc1sc2c(c1C)C(=O)NC(/C=C/c1ccc3c(c1)OCO3)N2 (centres undefined),8,89
CC1=Nc2ccccc2Sc2c1c(=O)n(-c1ccccc1)c1ccccc21,13,1.8*
CC(C)(C)OC(=O)N1CCC(CNS(=O)(=O)c2cccc(C(F)(F)F)c2)CC1,/,105
CN(C)c1ccc(O)c2c1C[C@H]1C[C@H]3[C@H](N(C)C)C(=O)C(C(N)=O)=C(O)[C@@]3(O)C(=O)C1=C2O,/,-0.4*
CC1Cc2ccccc2N1C(=O)Nc1c[nH]c2ccccc12 (centres undefined),3,15
N#CC(C#N)=NNc1ccccc1C(N)=O,21,-0.5*
Cc1c(C(=O)Nc2ccccc2Cl)oc2ccc(S(=O)(=O)N3CCOCC3)cc12,2,102
Cc1ccc(C(=O)O)cc1-n1c(C)ccc1C,2,86
CC(C)c1ccc(NC(=S)Nc2cccc(C(F)(F)F)c2)cc1,/,-2.1*
C/C=C(/C)C(=O)OC1CC(O)(C(C)C)C2C(OC(=O)c3ccc(O)cc3)CC(C)=CCC12C (centres undefined),-1,6.0*
COC(=O)C1=CNC=C(C(=O)OC)C1c1ccccc1C,20,87
CCNC(=O)Nc1nc2ccccc2s1,-15,115
CC(C)(CNC(=O)Nc1ccc(Cl)c(Cl)c1)N1CCOCC1,12,-0.6*
CCN1C(C(=O)c2ccccc2)=C(OC(=O)c2ccco2)c2ccccc2S1(=O)=O,12,6.2*
CCOc1ccc(NC23SCC(=O)C2CCc2ccccc23)cc1 (centres undefined),/,2.0*
c1ccc2c(c1)NC(c1ccc3c(c1)OCO3)S2 (centres undefined),/,95
COC(=O)C(O)(NS(=O)(=O)c1ccccc1)C(F)(F)F (centres undefined),-7,49
CCC(=O)Nc1nc2ccccc2s1,-14,90

# Screens (PubChem BioAssay)
